Hits are enriched below; roughly 12% of the tested compounds scored in any of these assays.
SARS PLpro yeast – qHTS of Yeast-based Assay for SARS-CoV PLP; S. cerevisiae expressing SARS-CoV PLpro, growth rescue; Potency, µM (doses to about 32.9 µM), without a hit: at the top dose activity, positive = growth rescue, hits mostly activators; 0.19% of 330,000 active; AID 485353, 2010; calls by dose curve; also: 0% is about no effect; nearly all actives have a fitted effect of over 55% in size
AMA1 RON2 block – qHTS for Inhibitors of AMA1-RON; Towards Development of Antimalarial Drug Lead: Primary Screen; AlphaScreen AMA1-biotinylated RON2 peptide binding; 0.2% of 360,000 active; Plasmodium falciparum AMA1 (3D7) - RON2 peptide interaction; Potency, µM (highest dose often 58.2 µM), inactives show at the top dose activity change, negative = inhibition, most hits filed as inhibitors;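 also: 0% = vehicle wells and -100% = peptide control; nearly all actives have a fitted effect of over 45% in size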
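AMA1 (3D7) with his tag at 25 nM final met compounds first, then biotinylated RON2 peptide at 25 nM; detection used donor plus acceptor beads, 10 µg/mL apiece, read by AlphaScreen after 30 min at room temperature.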
NS1 function inh – qHTS Assay for Inhibitors of Influenza NS1 Protein Function. Potency, µM (series often up to 46.1 µM), inactives show top-dose activity, positive = more growth. 0.4% of 270,000 active. AID 2326, 2010; calls by dose curve; also: actives are rising curves; nearly all actives have a fitted effect of over 50% in size
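In this qHTS, NS1 from influenza A is expressed in budding yeast, where it slows growth. Cells are switched from glucose to 2% galactose medium (pH 6.0, -URA), treated with compound, and growth recovery is read at OD600.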
HCV inh – qHTS Assay for Inhibitors of Hepatitis C Virus (HCV) | 3.4% of 340,000 active | Potency, µM (titrated, usually from 41.8 µM), inactives show at the highest dose activity change, negative = inhibition, hits mostly inhibitors | Huh7.5.1 HCVcc-Cre infection, luciferase reporter, 44 h | AID 651820, 2012; also: % is scaled to controls: 0 for no effect and ±100 for the full control effect
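Compounds are dispensed onto cells plated 4 h earlier at 1,000 per well, with HCVcc-Cre virus (about 0.5 moi) added next. Following 44 h of culture, luminescent signal is measured for 15 sec after 15 min with substrate at room temperature.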
Pf growth 96h – Primary qHTS for delayed death inhibitors of the malarial parasite plastid, 96 hour incubation. P. falciparum luciferase reporter growth, 96 h. Potency, µM (titrated, usually from 28.7 µM), for inactives: top-dose activity change, negative = inhibition, usual class: inhibitors. 6.9% of 320,000 active. AID 504834, 2011; also: % is scaled to controls: 0 for no effect and ±100 for the full control effect
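P. falciparum expressing integrated firefly luciferase, in erythrocytes at 2% hematocrit, 0.05% parasitemia, incubated with compounds 96 h at 37 C, 5% CO2. Growth inhibition read as loss of luminescence; two-generation exposure targets delayed-death apicoplast inhibitors.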
Pf growth 48h – Primary qHTS for delayed death inhibitors of the malarial parasite plastid, 48 hour incubation; P. falciparum luciferase growth in erythrocytes, 48 h; 5.9% of 310,000 active; Potency, µM (top dose mostly 28.7 µM), for inactives: at the highest dose activity change, negative = inhibition, usual class: inhibitors; also: % is scaled to controls: 0 for no effect and ±100 for the full control effect
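First compound was added to culture medium, then infected red cells at 0.1% parasitemia and 2% hematocrit (final). After incubation at 37 C under 5% CO2, luciferase detection reagent was dispensed and light output recorded.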
Starred values were filed as active, the others as inactive; [ ] = remark or other dose. Unless noted, calls follow the shape of the dose curve; as a rule, active = well fitted curve in the direction sought with a large enough effect; inconclusive = small, poorly fitted or top-dose-only effect, or another doubt; inactive = no such curve, though single readings can be large; an effect the other way counts as inactive or inconclusive. Potency is read from the fitted curve at half-maximal effect.

Results for O=C(Nc1c(F)cccc1F)c1cnc(N2CCN(c3ccccn3)CC2)c2ccccc12 ?
SARS PLpro yeast: -7%; AMA1 RON2 block: -10%; NS1 function inh: -13%; HCV inh: 13µM*; Pf growth 96h: inconclusive; Pf growth 48h: inconclusive

What do the screens show for `O=C1C(=O)c2ccccc2-c2ccccc21`?
SARS PLpro yeast: -54%; AMA1 RON2 block: -20%; NS1 function inh: -39%; HCV inh: 2.8µM*; Pf growth 96h: inconclusive

Results for COC(=O)c1c(NC(=O)CSc2nnc(-c3ccco3)n2C)sc(C)c1C ?
SARS PLpro yeast: 3%; AMA1 RON2 block: -3%; NS1 function inh: 5%; HCV inh: -14%; Pf growth 96h: -8%; Pf growth 48h: inconclusive

Results for COc1ccc(Nc2ccc(OC)cc2)cc1 ?
SARS PLpro yeast: -3%; AMA1 RON2 block: inconclusive; NS1 function inh: -4%; HCV inh: 1%; Pf growth 96h: inconclusive; Pf growth 48h: inconclusive

How did CC(OC(=O)C1CCCCC1)C(=O)Nc1ccc(S(N)(=O)=O)cc1 (configuration not stated) do in these assays?
SARS PLpro yeast: 10%[6.58 µM]; AMA1 RON2 block: 0%; HCV inh: -3%; Pf growth 96h: 15%; Pf growth 48h: 16%

How did O=C(NCC(c1cccs1)N1CCOCC1)c1cc(-c2ccc(F)cc2)nc2ccccc12 (configuration not stated) do in these assays?
SARS PLpro yeast: -2%; AMA1 RON2 block: -26%; HCV inh: 7.1µM*; Pf growth 96h: inconclusive; Pf growth 48h: inconclusive

Results for CSc1ccc(Cl)c(C(=O)NNC(=O)c2csc(N3CCOCC3)n2)c1 ?
SARS PLpro yeast: -3%; AMA1 RON2 block: 83%; HCV inh: -12%; Pf growth 96h: 3%; Pf growth 48h: -19%

Results for NC(=O)CC(NC(=O)c1ccccc1)c1ccc(NCc2ccc(F)cc2)c([N+](=O)[O-])c1 (configuration not stated) ?
SARS PLpro yeast: 8%; AMA1 RON2 block: -1%; NS1 function inh: 0%; HCV inh: -22%; Pf growth 96h: inconclusive; Pf growth 48h: inconclusive

What do the screens show for `O=C(Cn1nc(-c2ccccc2)c2ccccc2c1=O)Nc1ccc(O)cc1`?
SARS PLpro yeast: 0%; AMA1 RON2 block: -2%; NS1 function inh: 7%; HCV inh: 9%; Pf growth 96h: 23%; Pf growth 48h: 5%

Results for Cn1cc(/C=C/c2cc[n+](C)cc2)c2cc(Cl)ccc21 ?
SARS PLpro yeast: -3%; AMA1 RON2 block: -4%; NS1 function inh: -5%; HCV inh: inconclusive; Pf growth 96h: 0.17µM*; Pf growth 48h: 0.66µM*

What do the screens show for `CC(C)C[C@H](NC(=O)c1[nH]cnc1C(=O)Nc1ccc(Cl)cc1)C(=O)OC(C)(C)C`?
SARS PLpro yeast: 0%; AMA1 RON2 block: 139%; NS1 function inh: 16%; HCV inh: 36%[8.37 µM]; Pf growth 96h: 13µM*; Pf growth 48h: 13µM*

Results for CCCNC(=O)N[C@H]1C=C[C@H](CC(=O)NC2CCCCC2)O[C@@H]1CO ?
AMA1 RON2 block: 12%

What do the screens show for `Cc1nc(Oc2ccccc2)c2ccccc2n1`?
SARS PLpro yeast: 17%; AMA1 RON2 block: 1%; NS1 function inh: -3%; HCV inh: 3%; Pf growth 96h: -24%; Pf growth 48h: -12%

Results for Cc1ccccc1CNC(=O)CCC(=O)N1CCOc2ccc(Cl)cc21 ?
SARS PLpro yeast: 0%; AMA1 RON2 block: -3%; NS1 function inh: -4%; HCV inh: -28%; Pf growth 96h: inconclusive; Pf growth 48h: -30%

Results for CCC(C)OC(=O)C[N+](C)(C)CCOC1CC2CCC1(C)C2(C)C (configuration not stated) ?
SARS PLpro yeast: 1%; AMA1 RON2 block: -12%; NS1 function inh: 2%; HCV inh: -9%; Pf growth 96h: 36%; Pf growth 48h: 0.93µM*

What do the screens show for `CCOC(=O)c1sc(=S)n(-c2ccccc2OC)c1N`?
SARS PLpro yeast: -26%; AMA1 RON2 block: -10%; NS1 function inh: -67%; HCV inh: -14%; Pf growth 96h: 6.6µM*; Pf growth 48h: -14%

What do the screens show for `CSc1ccc(S(=O)(=O)NC(C)c2ccccc2)cc1` (configuration not stated)?
SARS PLpro yeast: 1%; AMA1 RON2 block: -10%; NS1 function inh: -2%; HCV inh: 0%; Pf growth 96h: 9%; Pf growth 48h: 9%

What do the screens show for `CN(C)S(=O)(=O)c1ccc2nc(NC(=O)c3cccnc3)sc2c1`?
AMA1 RON2 block: 1%; NS1 function inh: 4%; HCV inh: -5%; Pf growth 96h: inconclusive; Pf growth 48h: -4%

Results for CC(=O)Nc1ccccc1C(=O)N1CCN(Cc2ccc3c(c2)OCO3)CC1 ?
SARS PLpro yeast: 0%; AMA1 RON2 block: -8%; NS1 function inh: 7%; HCV inh: 11%; Pf growth 96h: -16%; Pf growth 48h: 17%

What do the screens show for `Cc1cc(C)n2nc(SCC(=O)N3CCOCC3)nc2n1`?
SARS PLpro yeast: -2%; AMA1 RON2 block: -8%; HCV inh: 12%; Pf growth 96h: -6%; Pf growth 48h: 31%

Results for CC1(C)CC(NC(=O)c2cccc(S(=O)(=O)N(Cc3ccccc3)c3ccccc3)c2)CC(C)(C)N1 ?
SARS PLpro yeast: -4%; AMA1 RON2 block: 2%; HCV inh: 2.2µM*; Pf growth 96h: 13µM*; Pf growth 48h: 10µM*

How did Cc1ccc(-n2c(C)cc(/C=N/NC(=O)CC3(C)OCCO3)c2C)c(C)c1 do in these assays?
SARS PLpro yeast: -11%; AMA1 RON2 block: 89%; NS1 function inh: -3%; HCV inh: -3%; Pf growth 96h: -23%; Pf growth 48h: 9.3µM*

What do the screens show for `Cc1ccc(C(=O)N2CCN(c3ccc(F)cc3)CC2)cc1S(=O)(=O)N1CCCCC1`?
SARS PLpro yeast: -7%; AMA1 RON2 block: -11%; NS1 function inh: -9%; Pf growth 96h: 9.3µM*; Pf growth 48h: inconclusive

How did O=C1C(Cl)=C(NCCc2ccccc2)C(=O)c2ccccc21 do in these assays?
AMA1 RON2 block: 13µM*; HCV inh: inconclusive

Screening data: PubChem, National Center for Advancing Translational Sciences (NCATS)
